Screening data: PubChem BioAssay, National Center for Advancing Translational Sciences (NCATS)
Sampled rows, rich in hits. Any-hit rate of the full collection: about 2.6%.
Cruzain noTriton = cruzain (T. cruzi) inhibition without detergent; AID 1476; Potency, µM, hits mostly inhibitors; P25779; purified cruzain, Z-FR-AMC fluorescence, no detergent; hit rate 2.3% among 200,000; also: nearly all actives have a fitted effect of over 40% in size
Target sequence (P25779 123-467 limits assumed): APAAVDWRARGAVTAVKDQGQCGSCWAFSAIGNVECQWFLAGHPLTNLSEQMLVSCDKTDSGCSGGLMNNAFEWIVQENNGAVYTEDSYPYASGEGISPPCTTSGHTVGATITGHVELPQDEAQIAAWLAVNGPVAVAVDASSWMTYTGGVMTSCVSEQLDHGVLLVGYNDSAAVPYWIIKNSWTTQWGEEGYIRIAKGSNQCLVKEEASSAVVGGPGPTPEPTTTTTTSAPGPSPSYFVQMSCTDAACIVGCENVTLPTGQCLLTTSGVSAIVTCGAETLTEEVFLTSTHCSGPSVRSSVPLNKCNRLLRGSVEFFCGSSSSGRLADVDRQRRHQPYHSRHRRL
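Purified cruzain at 1.5 nM, pre-incubated 15 min with compound at room temperature in 100 mM sodium acetate pH 5.5, 5 mM DTT, 0.00005% Triton X-100. Reaction started with 2 uM Z-FR-AMC; AMC fluorescence increase over 60 s gives rate.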
Cruzain inh Det = inhibitors of Trypanosoma cruzi cruzain with detergent | P25779 | purified cruzain, Z-FR-AMC fluorescence, 0.01% Triton | Potency, µM, actives largely listed as inhibitors | hit rate 0.43% among 200,000 | AID 1478; also: nearly all actives have a fitted effect of over 40% in size
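Detergent-containing arm of a paired screen for aggregation-based inhibition: 0.01% Triton X-100 present. Cruzain at 1.5 nM cleaved 2 uM Z-FR-AMC at pH 5.5 with 5 mM DTT; AMC fluorescence gain over 60 s measured activity.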
Hits are given with their value; 0 = inactive; ? = inconclusive. Calls follow the shape of the dose curve; as a rule, active = well fitted curve in the direction sought with a large enough effect; inconclusive = small, poorly fitted or top-dose-only effect, or another doubt; inactive = no such curve, though single readings can be large; an effect the other way counts as inactive or inconclusive.

SMILES	Cruzain noTriton	Cruzain inh Det
CCn1c2ccc(C)cc2c2nnc(NN)nc21	0	0
Cc1ccc2nc(SCc3nnc(-c4ccccc4)o3)[nH]c2c1	0	0
Cc1ccc(CN2CCSc3ccc(C(=O)NCCc4ccccc4)cc32)cc1	0	0
CCOc1ccc(Nc2nc3ccccc3n3nnnc23)cc1	0	0
c1ccc(N2CCN(c3nc4ccccc4n4nnnc34)CC2)cc1	25µM	0
Cc1nc(NC(=O)c2ccccc2)sc1-c1csc(NCc2ccco2)n1	15.8µM	0
Cc1ccc(CNC(=O)c2nnn(CC(=O)Nc3cc(C)ccc3C)c2N)cc1	0	0
COC(=O)c1cccc(Nc2c(-c3ccc(O)c(OC)c3)nc3nc[nH]n23)c1	0	0
COc1ccccc1Nc1nc(-c2sc(NC(=O)c3cccc(Cl)c3)nc2C)cs1	7.94µM	0
O=C(Nc1cccc(-c2nc3cccnc3s2)c1)C1c2ccccc2Oc2ccccc21	20µM	0
Cc1ccc(NC(=O)/C=C/c2ccc([N+](=O)[O-])s2)cc1	31.6µM	0
Cc1ccc(NCC(=O)N/N=C/c2cc3ccccc3nc2Cl)cc1	25µM	0
Cc1ccccc1NC(=O)Cc1nnc(SCC(=O)c2ccc(Br)cc2)n1C	0	0
O=C(Cc1ccc(NC(=O)N2CCCCc3ccccc32)cc1)NCc1ccccc1Br	0	0
Cc1cccc2nc(CSc3nc4ccc([N+](=O)[O-])cc4[nH]3)c(Br)n12	3.2µM	0
Cc1ccc(C)c(S(=O)(=O)c2nnn3c2nc(NCc2ccc4c(c2)OCO4)c2sccc23)c1	?	0
CCCCc1sc(-c2c(C#N)c(N)nc3c2CCCCC3)cc1[N+](=O)[O-]	0	0
O=C(Nc1c(-c2ccccc2)nc2ccccn12)c1ccc(Br)cc1	0	0
Cc1ccc(NC(=O)C(C)OC(=O)c2ccc(NS(=O)(=O)c3ccc(F)c(F)c3)cc2)cc1 (stereo not drawn)	0	0
CC12CC[C@@](C(=O)O)(C(=O)C1=O)C2(C)C	0	0
Cc1ccc(S(=O)(=O)N(C(=O)c2ccncc2)c2ccc3oc4c(c3c2)CCCC4)cc1[N+](=O)[O-]	13µM	0
COc1ccc2nc(SCC(=O)N3CCCCCC3)c(C#N)cc2c1	0	0
Nn1cnnc1N/N=C\c1ccc(-c2ccccc2[N+](=O)[O-])o1	0	20µM
CCCn1c2ccc(C)cc2c2nnc(SCCN3CCCCC3)nc21	?	14.1µM
CS(=O)(=O)N1CCN(c2ccccc2NC(=O)c2ccc(-c3ccc(Br)cc3)o2)CC1	25µM	0
SMILES	Cruzain noTriton	Cruzain inh Det
COC(=O)c1c(NC(=O)Cc2coc3ccc(C(C)C)cc23)sc2c1CCC2	0	0
Cc1nn(CC(=O)NCc2ccc(N(C)C)cc2)c(=O)c2c(C)n(-c3ccc(Cl)cc3)nc12	0	0
Cc1c(C(=O)N2CCC(C(=O)Nc3ccc(F)cc3)CC2)sc2nc[nH]c(=O)c12	0	0
Cn1c(CS/C(N)=N/N=C/c2ccccc2)c(Br)c(=O)n1-c1ccccc1	32µM	?
CCCCn1c(CCNC(=O)c2cccs2)nc2ccccc21	10µM	0
COc1cccc(Cn2c(=O)c(CCc3ccccc3)nc3cnc(N4CCNCC4)nc32)c1	0	0
CCOc1ccc(CNC(=S)N/N=C/c2cccnc2)cc1	0	0
COc1ccc(N2CCN(CCNC(=O)CCNS(=O)(=O)c3cccs3)CC2)cc1	0	0
CCN1c2ccccc2-c2nc(SCC(=O)Nc3c(C)cc(C)cc3C)ncc2S1(=O)=O	0	0
C[C@H]1C2C=C[C@H]1[C@@H](C(=O)O)[C@@H]2c1c2ccc(=O)c(O)c-2oc2c(O)c(O)ccc12	0	0
CCc1ccc(/C=C2\SC(=S)N(CCCC(=O)Nc3ccccn3)C2=O)cc1	0	0
N#Cc1c(N)nc(SCC(=O)C23CC4CC(CC(C4)C2)C3)c(C#N)c1-c1ccc(Cl)cc1	3.98µM	0
O=C(Nc1ccc(O)c(-c2nc3ccccc3s2)c1)C1=COCCO1	0	0
Cc1cccc(C)c1NC(=O)Cn1c(=O)n(CCCS(=O)(=O)C2CCCCC2)c(=O)c2ccccc21	0	0
CC1=C(C(=O)Nc2ccc(C)cc2C)C(c2cccs2)n2nc(SCc3ccc(Cl)cc3)nc2N1 (stereo not drawn)	0	0
Cc1ccc(-c2cc(C(=O)OCC(=O)Nc3ncc(C(F)(F)F)cc3Cl)c3ccccc3n2)cc1	?	0
CCOC(=O)N1[C@@H]2C=C(C)[C@@H]2[C@@H]2[C@@H](C)C(=O)N21	13µM	13µM
CCC(=O)Nc1ccc(-c2cc(-c3ccccc3)nc(-c3ccc(NC(=O)CC)cc3)n2)cc1	0	0
COc1ccccc1NC(=O)CSC1=Nc2ccccc2N=C(c2ccc(F)cc2)C1	0	0
Cn1c(=O)[nH]c(=O)c2c1nc(N1CCN(c3cccc(Cl)c3)CC1)n2CCCc1ccccc1	13µM	0
COc1cc(OC)c(NC(=O)C2CCN(S(=O)(=O)c3ccc4c(c3)oc(=O)n4C)CC2)cc1Cl	0	0
COC(=O)[C@@]1(Cc2ccc(OC)cc2)[C@H]2c3cc(C(=O)N(C)C)n(Cc4ccc(C)c(F)c4F)c3C[C@H]2CN1C(=O)c1ccccc1	?	0
COc1ccc(NC(=O)c2ccccc2NC(=O)CSc2ccc(Cl)cc2)cc1	13µM	0
COc1cc(Cl)c(C)cc1NC(=O)CSc1nc2c(c(=O)[nH]1)CCCC2	0	0
CC[C@@H]1C(c2ccccc2)=NN(c2ccc(Br)cc2)[C@H]1C(=O)N1CCOC1=O	25.1µM	0
SMILES	Cruzain noTriton	Cruzain inh Det
CCN(Cc1ccccc1)C(=O)c1cc2ccc3cccnc3c2[nH]1	0	0
COc1ccc(-c2c(C#N)c(SCC(=O)Nc3ccc(C)cc3)nc(C)c2C(=O)Nc2ccccc2)cc1	0	0
O=C(Nc1ncc(Cc2ccccc2Cl)s1)c1ccc(-c2cccc([N+](=O)[O-])c2)o1	6.3µM	0
CN(C)c1nc(Nc2ccccc2)nc(N(C)C)n1	0	0
O=C(O)c1ccc(Cl)c(Cl)c1	0	0
CCOC(=O)CC(=O)CSc1nc(C)cc(C)c1C#N	0	0
O=[N+]([O-])c1ccccc1-c1ccc(/C=N/n2cnnc2)o1	0	0
Cc1ccc(C)c2[nH]c(=O)c(CN(Cc3cccs3)C(=S)NCc3ccco3)cc12	20µM	0
CNC(=O)c1ccc(NC(=O)COc2ccc(-c3nn(C)c(=O)c4ccccc34)cc2)cc1	0	0
O=C(CCc1ccccc1)NC(NC(=S)Nc1ccc(Br)cc1)C(Cl)(Cl)Cl (stereo not drawn)	10µM	0
COc1cccc(NC(=O)C(Sc2nnc(Nc3ccccc3C)s2)c2ccccc2)c1 (stereo not drawn)	?	0
N#Cc1cccc(NC(=O)CSc2ccccc2)c1	0	0
O=[N+]([O-])c1cc2c(c(CSc3nnc4ccccn34)c1)OCOC2	0	0
Cc1cc(C(=O)CSc2nc3ccccc3[nH]2)c(C)n1Cc1ccco1	25µM	0
